# An excerpt weighted towards active compounds, which were near 19% of everything screened.
# TDP1 cell noCPT – qHTS for Inhibitors of human tyrosyl-DNA phosphodiesterase 1 (TDP1): qHTS in cells in absence of CPT; DT40 Tdp1-/- hTDP1 cells, no CPT, ATP luminescence, 48 h; Potency, µM (highest dose often 46.2 µM), for inactives: top-dose activity change, negative = growth inhibition, most hits filed as inhibitors; hit rate 15% among 420,000; AID 686978, 2013; also: potency is read from the fitted curve at half-maximal effect; nearly all actives have a fitted effect of over 55% in size
#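 Cells were dispensed at 400 per well, compounds added by pin tool, plates incubated ≥48 hr at 37 °C, then CellTiter-Glo added for 30 min at room temperature before luminescence reading. Line: DT40 Tdp1-/- complemented with hTDP1; camptothecin omitted.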
# DT40 TDP1 CPT – qHTS for Inhibitors of human tyrosyl-DNA phosphodiesterase 1 (TDP1): qHTS in cells in presence of CPT; chicken DT40 Tdp1-/-;hTDP1 cells + 20 nM CPT, ATP luminescence, 48 h; Potency, µM (top dose mostly 46.2 µM), without a hit: at the highest dose activity change, negative = growth inhibition, most hits filed as inhibitors; hit rate 12% among 420,000; also: potency is read from the fitted curve at half-maximal effect; nearly all actives have a fitted effect of over 55% in size
#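 Cell growth measured by CellTiter-Glo luminescence after a minimum 48 h, 37 C compound exposure with 20 nM CPT in Tdp1-knockout DT40 cells stably expressing hTDP1, seeded 400/well; qHTS titration format.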
# IL-1B inflam inh – qHTS for Inhibitors of Inflammasome Signaling: IL-1-beta AlphaLISA Primary Screen. THP-1 LPS/ATP IL-1B secretion, AlphaLISA, 16 h; active compounds read low. activity change, % at 57.5 µM. hit rate 4.7% among 360,000. AID 743279, 2014; in the data active = activity change below about -50%; inconclusive = mostly about -30% to -49%
#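 THP-1 cells pretreated 1 hr with compounds (up to 57.5 uM final), then stimulated with LPS (250 ng/mL final) plus ATP (1.25 mM final); secreted IL-1B measured by AlphaLISA after 16 hr, decreased signal indicating inhibition.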
# HT1080 IDH1KD tx – qHTS for induction of synthetic lethality in tumor cells producing 2HG: qHTS for the HT-1080-IDH1KD cell line; HT-1080 IDH1 knockdown viability, ATP luminescence, 48 h; Potency, µM (highest dose often 46.1 µM), without a hit: at the top dose activity, negative = toxicity, usual class: cytotoxic; hit rate 2% among 360,000; AID 686971, 2013;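 also: potency is read from the fitted curve at half-maximal effect; 0% = DMSO wells and -100% = cell-free medium wells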
#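 Using the IDH1-knockdown HT-1080 line run in the same batch and compound series as the NT line, viability after 48 h at 37 °C was determined by CellTiter-Glo luminescence and expressed as % activity.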
# HT1080NT lethal – qHTS for induction of synthetic lethality in tumor cells producing 2HG: qHTS for the HT-1080-NT fibrosarcoma cell line; HT-1080-NT fibrosarcoma viability, CellTiter-Glo ATP luminescence, 48 h; Potency, µM (top dose mostly 46.1 µM), for inactives: at the highest dose activity, negative = less viability, actives largely listed as cytotoxic; hit rate 1.6% among 360,000;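 also: NT is the 2HG producing partner of a matched IDH1 knockdown line; potency is read from the fitted curve at half-maximal effect; 0% = DMSO-treated cells and -100% = media-only wells without cells; nearly all actives have a fitted effect of over 55% in size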
#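 Viability by CellTiter-Glo luminescence after 48 h compound exposure at 37C of HT-1080-NT cells (750/well, RPMI, 5% FBS). % activity scaled between DMSO wells and medium-only wells, then curve-fitted and categorized by curve class.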
# The depositor's hits bear a star; i = inactive; ? = inconclusive; / = not tested or not shown; [ ] = remark or other dose. Unless noted, calls follow the shape of the dose curve; as a rule, active = well fitted curve in the direction sought with a large enough effect; inconclusive = small, poorly fitted or top-dose-only effect, or another doubt; inactive = no such curve, though single readings can be large; an effect the other way counts as inactive or inconclusive. Unless noted, % is scaled to controls: 0 for no effect and ±100 for the full control effect.
SMILES,TDP1 cell noCPT,DT40 TDP1 CPT,IL-1B inflam inh,HT1080 IDH1KD tx,HT1080NT lethal
Cc1cc(C)c(S(=O)(=O)Nc2ccccc2-c2ccccc2)c(C)c1,21µM*,?,i,-20%,-2%
CC(C)(C)c1ccc(OCC(=O)Nc2ccc(S(=O)(=O)Nc3ncccn3)cc2)cc1,-7%,-12%,/,/,/
COCCCNC(=O)c1ccc(S(=O)(=O)c2ccc(C)cc2)c(NC(C)=O)c1,28%,-1%,0,1%,5%
O=C(COC(=O)c1ccccc1[N+](=O)[O-])Nc1cc(S(=O)(=O)N2CCOCC2)ccc1N1CCCC1,?,0%,9,0%,2%
O=C(c1cc(C(F)(F)F)cc(C(F)(F)F)c1)N1CCC2(CC1)CN(c1ccccn1)C2,5.2µM*,4.6µM*,/,/,/
Cc1occc1C(=O)N1CCN(C(c2ccccc2)c2ccccc2)CC1,?,?,-14,0%,1%
COC(=O)Cc1c(C)c2ccc(OCC(=O)N(C)C)cc2oc1=O,3%,-4%,-2,?,?
CCC(=O)N1c2ccc(S(=O)(=O)NC3CCCCC3)cc2CC1C (centres undefined),?,21µM*,28,-7%,-5%
CC(=O)c1cnc2n(c1=O)CCS2,-5%,3%,-3,0%,-8%
COc1ccc(COC(=O)CCc2cc(OC)c(OC)c(OC)c2)cc1F,0%,-1%,-5,0%,2%
CC(C)(C)NC(=O)COc1ccc2oc3c(c2c1)CCCC3,?,-15%,-10,-12%,-4%
CC1(C(=O)NS(=O)(=O)C2CC2)CCCN(C(=O)c2cccc(C(F)(F)F)c2)C1 (centres undefined),4.1µM*,?,40,8%,21%
CC(C)Oc1ccc(C(=O)OCC(=O)NC(=O)NC2CCCC2)cc1,14%,-18%,27,-2%,0%[9.24 µM]
CCC[C@@H]1CCCO[C@@](C(=O)NCc2ccc(S(C)(=O)=O)cc2)(C(F)(F)F)C1,?,29µM*,-8,-1%,4%
O=C(NCc1ccccc1)NC12CC3CC(CC(C3)C1)C2,21µM*,15µM*,-1,-5%,3%
CC(c1nnc(SCC(=O)N2CC(=O)Nc3ccccc32)n1Cc1ccccc1)N(C)C (centres undefined),-3%,-4%,0,3%,5%
Cc1c(C(=O)NCc2ccccc2Cl)sc2ncnc(N(C)C3CCCCC3)c12,18µM*,?,/,/,/
COc1ccc(NC(=O)CN(C)S(=O)(=O)c2ccc(Br)s2)cc1OC,-24%,?,37,-3%,-10%
Cc1cccc(N2CCN(C(=O)C3CCCN(S(=O)(=O)c4ccc5c(c4)oc(=O)n5C)C3)CC2)c1C (centres undefined),3.7µM*,7.3µM*,/,/,/
COCCN1C[C@@H](CO)O[C@@H](n2cnc3c(NCCCO)ncnc32)C1,-3%,-3%,-26,?,22%
COCCn1c(SCc2cccc([N+](=O)[O-])c2)nc2ccccc2c1=O,?,?,?,?,-27%
O=C(NC(=S)Nc1nc(-c2ccccc2)cs1)c1ccco1,-29%,?,53,3%,1%
O=C(NCc1cccc(Cl)c1)c1ccc(NC(=O)N2CC3CCCN3c3ccccc32)cc1 (centres undefined),13µM*,23µM*,/,/,/
O=C(Cc1cccc(NC(=O)C2CCN(C(=O)C3CCCCC3)CC2)c1)Nc1cccc(C(=O)N2CCCC2)c1,?,-21%,-2,5%,3%
O=C(NCC(O)c1ccccc1)c1ccc(Cl)c(S(=O)(=O)N2CCCCC2)c1 (centres undefined),-11%,?,-9,?,-4%

# Assay outcomes from PubChem BioAssay.
